# Laboratory results: ChEMBL document CHEMBL3988442, “University of Dundee, Small-Polar-MMV Screening Library” (2021)
# Target: AMP-activated protein kinase, AMPK (Homo sapiens) (UniProt P54646+O43741+P54619+Q9UGJ0+Q9Y478+Q13131+Q9UGI9)
# Test: AMP-dependent Kinase enzyme assay. An in vitro enzyme assay that detects ADP turnover that is directly proportional to AMPK activity. This uses naive AMPK that is activated during the assay with MK-8722
# Format: functional
# Design: scale not given: direction of the effect not stated beside the values
# Conditions: 30 µM
row,SMILES,Percent Effect [%]
1,CN1CCC(NC(=O)c2cc(Cl)cc(Br)c2O)C1=O (centres undefined),12.7
2,CCOC(=O)N1CCN(C(=O)Cn2ccc3ncccc3c2=O)CC1,-0.626
3,COCc1ccccc1NC(=O)CCNC(=O)c1ccoc1,-3.07
4,CCC(C)Oc1ccc(CNCCc2c[nH]cn2)cc1Cl (centres undefined),-17.6
5,Cc1nc(C)n(CC2CCCN2c2ncnc3sc(C)c(C)c23)n1 (centres undefined),-3.96
6,CC1(C(N)=O)CN(S(=O)(=O)c2cccc(F)c2)CCO1 (centres undefined),3.77
7,CCCN(Cc1nnnn1C1CC1)CC1COc2ccccc2O1 (centres undefined),7.59
8,NC(=O)c1ccnc(N2CCCC(CO)(Cc3ccc(F)cc3)C2)c1 (centres undefined),16.1
9,Cc1nccc(C2(C)CCCNC2)n1 (centres undefined),13.7
10,NC(=O)CN(Cc1ncc(-c2ccc(Cl)cc2)o1)C1CCCC1,-5.3
11,COc1ccc(S(=O)(=O)C2CCN(C(=O)c3cc(C)cs3)CC2)cc1,2.13
12,NC(=O)COc1ccc(CN2CC[C@@]3(O)CCCC[C@H]3C2)cc1Cl,3.71
13,CC(=O)Nc1ccc(-c2ccccc2NC(=O)CN)cc1,17.8
14,Cc1cc(C[S+]([O-])Cc2ccccc2C)no1 (centres undefined),5.62
15,CC(O)CN(C)S(=O)(=O)c1ccc(C#N)cc1F (centres undefined),1.31
16,CS(=O)(=O)NC1CCN(Cc2coc(-c3ccccc3)n2)CC1,0.161
17,COc1ncccc1C(=O)NCCn1nc(C)ccc1=O,-4.66
18,O=C(CN1CC(c2nc(C3CC3)no2)C1)NCc1ccc(F)cc1,3.03
19,Cc1ncc(CNC(CCO)C2CCCCC2)s1 (centres undefined),4.05
